tim10-1 inh – growth inhibitors of tim10-1 mutant yeast, primary screen, luminescence, uHTS. S. cerevisiae tim10-1 ts strain growth, BacTiter-Glo, 24 h. inhibition, % at 20 µM. 330,000 compounds, 2.2% hits;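 active means inhibition of at least 40%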;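 further: mutant grown at 25 °C; 0% = DMSO wells with yeast and 100% = wells holding no yeast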
NLRP3 yeast inh – NALP3 inflammasome inhibitors in reconstituted yeast, primary screen, luminescence, uHTS. Yeast reconstituted NLRP3/ASC/caspase-1, beta-gal luminescence, 24 h. AID 2825, 2010. inhibition, % at 10 µM. 330,000 compounds, 0.39% hits;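 active means inhibition of 50% or more; inactive means inhibition below 50%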;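 further: plate controls were induced DMSO wells for no effect and uninduced yeast grown without galactose for full effect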
NALP1 inh – NALP1 inflammasome inhibitors in reconstituted yeast, colorimetric, S. cerevisiae, triplicate retest; S. cerevisiae NALP1/ASC/caspase-1 growth, X-gal OD620, 72 h; AID 2071, 2009; inhibition, % at 10 µM; 280,000 compounds, 0.61% hits; in the data active means inhibition mostly above about 24%, no sharp cut-off; inactive means mostly below about 32%
TIM10 inh – growth inhibitors of isogenic TIM10 control yeast, primary screen, counter-screen for tim10-1 yeast inhibitor project, luminescence, uHTS; 330,000 compounds, 1.4% hits; S. cerevisiae TIM10 strain growth, BacTiter-Glo luminescence, 24 h; inhibition, % at 10 µM;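 active means inhibition of 40% or more at the single tested concentration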;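 further: wild-type TIM10 isogenic control strain grown at permissive 25 °C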
tim23-1 inh – growth inhibitors of tim23-1 mutant yeast, primary screen, luminescence, uHTS. S. cerevisiae tim23-1 growth, BacTiter-Glo luminescence, 24 h. inhibition, % at 20 µM. 330,000 compounds, 1.3% hits. AID 463212, 2010;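 active means growth inhibition of the mutant yeast at or above 50%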;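 further: temperature-sensitive mutant grown at 25 °C; plate controls were DMSO-treated mutant yeast for no effect and medium wells lacking yeast for full effect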
tim10 confirm – growth inhibitors of wild-type TIM10 yeast, confirmation, counter-screen for tim10-1 synthetic lethality project, single concentration, luminescence, S. cerevisiae; shares compounds with TIM10 inh; S. cerevisiae tim10 strain growth, BacTiter-Glo luminescence, 24 h; inhibition, % at 10 µM; 4,600 compounds, 63% hits;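 active means inhibition of yeast growth at or above a set limit in either of two replicates at 10 µM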;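 further: this counterscreen used the strain with wild-type TIM10; 0% = yeast with DMSO and 100% = medium wells lacking yeast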
tim23-1 confirm – tim23-1 mutant yeast growth inhibitors, confirmation, luminescence, single concentration; S. cerevisiae tim23-1 growth, BacTiter-Glo luminescence, 24 h; shares compounds with tim23-1 inh; inhibition, % at 20 µM; 4,400 compounds, 83% hits;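 active means inhibition above about 39% in either of two replicate wells at 20 µM, limit read from the data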;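 further: temperature-sensitive tim23-1 mutant grown at 25 °C; 0% = DMSO wells with yeast and 100% = medium wells without yeast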
* marks the source's active call; other numbers are inactive results; / = not tested or not shown. This is a sample that favours compounds with a hit; in the whole collection about 4% have one here.

SMILES	tim10-1 inh	NLRP3 yeast inh	NALP1 inh	TIM10 inh	tim23-1 inh	tim10 confirm	tim23-1 confirm
O=S(=O)(c1cccs1)N1CCN(c2ccccc2)CC1	-2	44	10	3	7	/	/
COc1ccccc1C(=O)NC(=S)/C=C1/N(C)c2ccccc2C1(C)C	36	14	-7	44*	51*	-3	42*
O=C(O)COc1c(-c2ccco2)oc2ccccc2c1=O	-3	-8	1	14	0	/	/
CCCn1c(NC(=O)c2ccccc2)nc2ccccc21	24	16	6	4	19	/	/
Cc1cc2n(n1)C(c1ccc(N(C)C)cc1)Nc1ccccc1-2 (centres undefined)	34	14	16	40*	55*	34*	64*
Cc1cc(O)c(C(=O)/C=C/c2ccccc2)c(=O)o1	30	6	4	13	42	/	/
CCOC(=O)C1=C(COC(=O)CCc2ccc(CC)cc2)NC(=O)NC1C (centres undefined)	9	10	/	6	21	/	/
Cc1c(C2(O)CCCCC2)[nH]c2ccc(C(F)(F)F)cc12	39	45	/	59*	82*	67*	65*
O=C1C=CC2C(c3ccc4c(c3)OCO4)CC1N2Cc1ccccc1 (centres undefined)	23	29	44	44*	58*	51*	47*
Cc1nc(-c2ccc(S(=O)(=O)Nc3ccccc3C)cc2)co1	28	-8	14	13	36	/	/
Oc1ccc(/C=C/c2ccc3ccccc3n2)cc1	16	48	7	44*	75*	47*	55*
COCCOC(=O)c1sc2nc[nH]c(=O)c2c1C	-2	8	1	3	-9	/	/
Cc1[nH]c(-c2ccc(F)cc2)cc1C(=O)N1CCN(c2ccc(Cl)cc2)CC1	36	21	0	49*	73*	42*	54*
COc1ccc(C(=O)NN)cc1COc1ccc(Br)cc1	31	11	6	47*	61*	40*	43*
CN(C)S(=O)(=O)c1ccc(N2CCCC2)c(C(=O)N2CCN(c3ccc([N+](=O)[O-])cc3)CC2)c1	9	12	-8	-7	-1	/	/
O=C(c1ccccc1O)N1N=C(c2ccccc2)CC1(O)C(F)(F)F (centres undefined)	29	-6	10	46*	34	4	/
Oc1c(C=Nc2ccccc2)sc2ccccc12	33	40	-9	40*	66*	45*	62*
O=C(COC(=O)[C@@H]1CCCN1S(=O)(=O)c1ccccc1F)NCc1ccc2c(c1)OCO2	-2	1	/	-5	8	/	/
COCCn1c(-c2cccc([N+](=O)[O-])c2)nc2c1c(=O)[nH]c(=O)n2Cc1ccccc1	-3	-11	35	3	-3	/	/
Cc1cc(C2CCCCC2)n(O)c(=O)c1	38	29	/	59*	66*	62*	53*
Cc1cc(=O)[nH]c(SCc2ccccc2)n1	19	20	14	14	24	/	/
O=C(Nc1nc2cc3c(cc2s1)OCCO3)c1cccs1	10	33	5	24	37	/	/
COC(=O)c1ccc(NC(=O)CN2CCN(CC#N)CC2)cc1	1	9	10	0	-6	/	/
COc1ccc(C(=O)NC(=S)N(C)C2CCCCC2)cc1Br	38	28	8	42*	55*	13	49*
CN1CCc2c(n(CC(O)CNCc3ccccc3)c3ccccc23)C1=O (centres undefined)	10	7	10	10	12	/	/
SMILES	tim10-1 inh	NLRP3 yeast inh	NALP1 inh	TIM10 inh	tim23-1 inh	tim10 confirm	tim23-1 confirm
O=C1c2ccccc2C(=O)c2c1ncn2-c1ccccc1	39	24	54	46*	50	4	45*
CCOC(=O)N1CCC2(CC1)C(C#N)=C(N)Oc1c2sc2nc(C)cc(C)c12	36	6	13	51*	61*	36*	51*
Cc1cc(C)c(OCC(=O)Nc2cccc(NC(=O)c3ccco3)c2)c(Br)c1	18	30	-4	45*	55*	29	44*
COC(=O)COc1ccc(S(=O)(=O)N2CCCCCC2)cc1C	8	21	6	3	7	/	/
C/C(=N\OC(=O)NC(C)C)c1sc(-c2ccccc2)nc1C	31	37	24	20	29	/	/
S=C(NNc1ccnc2cc(Cl)ccc12)Nc1ccccc1Cl	40	17	21	40*	56*	-22	34
NS(=O)(=O)c1ccc(NC(=O)COc2ccc(Cl)cc2)cc1	14	-8	26	-23	4	/	/
COc1ccc(NC(=O)C2CCCC2)cc1S(=O)(=O)N1CCOCC1	-1	4	/	6	7	/	/
CC1(C)CCC[C@]2(C)C(CS(=O)c3ccccc3)=C(C=O)CC[C@@H]12 (some centres undefined)	29	22	/	49*	67*	47*	55*
COc1cccc(OC)c1OCCCNC1CCCC1	-1	9	18	4	0	/	/
Cc1cc(C)n(-c2nc3ccccc3c(=O)n2OCc2ccc(F)cc2)n1	25	6	8	-4	48	/	/
Cc1cc(C)n2nc(CC#N)c(C#N)c2n1	0	22	-13	6	9	/	/
CCN1CCN(c2ccc(N3CCN(S(=O)(=O)c4ccc(C)c([N+](=O)[O-])c4)CC3)nn2)CC1	-28	23	/	4	-18	/	/
Brc1ccc2[nH]c3c(N4CCc5ccccc5C4)ncnc3c2c1	37	13	-10	43*	42	14	/
CCN(CC)CCN1C(=O)/C(=C\c2ccc(Cl)c([N+](=O)[O-])c2)SC1=Nc1ccc(OC)cc1	0	39	44*	41*	66*	35*	57*
Cc1ccc(N=Nc2ccc(O)cc2)c(Br)c1	-32	45	14	52*	66*	71*	-2
CC(C)CN1C(=O)c2ccc(NC(=O)c3cccs3)cc2C1=O	-6	36	19	46*	53*	50*	54*
Cc1ccn2cc(C(=O)Nc3ccc4c(c3)OCCO4)nc2c1	29	30	18	44*	50*	25	49*
COc1ccc(OC)c(NC(=O)C2CCN(c3ncccn3)CC2)c1	15	-5	20	-8	12	/	/
O=C(Nc1c2c(nn1-c1ccc([N+](=O)[O-])cc1)CS(=O)(=O)C2)c1ccccc1F	-2	8	-19	-1	9	/	/
CC(=O)Nc1sc2c(c1C#N)CCCC2	15	-12	/	-5	9	/	/
CCc1nc2ccc(C(=O)NCCc3ccc(OC)c(OC)c3)cc2nc1CC	22	8	10	0	22	/	/
